# According to PMC5540273 (PLoS ONE, 2017):
# Like-named read-outs stand apart in the source and are kept apart here.
# Key:
# CAMK1 = details: concentration: 1 μM,replicates: in singlicate; n = 1
# CAMK2A = details: concentration: 1 μM,replicates: in singlicate; n = 1
# CAMK2B = details: concentration: 1 μM,replicates: in singlicate; n = 1
# CAMK2D = details: concentration: 1 μM,replicates: in singlicate; n = 1
# CAMK2G = details: concentration: 1 μM,replicates: in singlicate; n = 1
# CAMK4 = details: concentration: 1 μM,replicates: in singlicate; n = 1
# CAMKK1 = details: concentration: 1 μM,replicates: in singlicate; n = 1
# CAMKK2 = details: concentration: 1 μM,replicates: in singlicate; n = 1
# CASK = details: concentration: 1 μM,replicates: in singlicate; n = 1
# CDC2L1 = tested on: T1, CDC2L1; details: concentration: 1 μM,replicates: in singlicate; n = 1
# T1 construct: gene CDK11B
# CDC2L2 = details: concentration: 1 μM,replicates: in singlicate; n = 1
# CDC2L5 = tested on: T2, CDC2L5; details: n = 1
# T2 construct: gene CDK13
# CDK11 = tested on: T3, CDK11; details: concentration: 1 μM,replicates: in singlicate; n = 1
# T3 construct: gene CDK19
# CDK2 = details: concentration: 1 μM,replicates: in singlicate; n = 1
# CDK3 = details: concentration: 1 μM,replicates: in singlicate; n = 1
# CDK4-cyclinD1 = details: n = 1
# CDK4-cyclinD3 = details: n = 1
# CDK4 = details: n = 1
# CDK5 = details: concentration: 1 μM,replicates: in singlicate; n = 1
# CDK7 = details: concentration: 1 μM,replicates: in singlicate; n = 1
# [1] = concentration: 1 μM,replicates: in singlicate
# 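Further: KINOMEscan kinase panel screen.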
smiles,measurement,setting,value
Cl.Cl.NC[C@H](CC1CCCCC1)NC(=O)c1ccc(-c2ccnc3[nH]ccc23)s1 [GSK1581428],%Inh,CAMK1,37%
same,%Inh,CAMK2A,0%
same,%Inh,CAMK2B,0%
same,%Inh,CAMK2D,7%
same,%Inh,CAMK2G,5%
same,%Inh,CAMK4,0%
same,%Inh,CAMKK1,40%
same,%Inh,CAMKK2,27%
same,%Inh,CASK,4%
same,%Inh,CDC2L1,0%
same,%Inh,CDC2L2,0%
same,%Inh,CDC2L5; [1],0%
same,%Inh,CDK11,4%
same,%Inh,CDK2,11%
same,%Inh,CDK3,0%
same,%Inh,CDK4-cyclinD1; [1],0%
same,%Inh,CDK4-cyclinD3; [1],23%
same,%Inh,CDK4; [1],25%
same,%Inh,CDK5,0%
same,%Inh,CDK7,94.6%
N#Cc1cccc(C(=O)NC2CCN(c3ccnc(Nc4ccc(F)cc4)n3)C2)c1 (centres unmarked) [GSK1379708],%Inh,CAMK1,9%
same,%Inh,CAMK2A,0%
same,%Inh,CAMK2B,0%
same,%Inh,CAMK2D,0%
same,%Inh,CAMK2G,0%
same,%Inh,CAMK4,0%
same,%Inh,CAMKK1,0%
same,%Inh,CAMKK2,0%
same,%Inh,CASK,15%
same,%Inh,CDC2L1,0%
same,%Inh,CDC2L2,0%
same,%Inh,CDC2L5; [1],0%
same,%Inh,CDK11,4%
same,%Inh,CDK2,0%
same,%Inh,CDK3,0%
same,%Inh,CDK4-cyclinD1; [1],0%
same,%Inh,CDK4-cyclinD3; [1],0%
same,%Inh,CDK4; [1],10%
same,%Inh,CDK5,0%
same,%Inh,CDK7,0%
Cn1ccc2ncnc(Oc3ccc(NC(=O)Nc4cccc(C(F)(F)F)c4)c(F)c3)c21,%Inh,CAMK1,0%
same,%Inh,CAMK2A,6%
same,%Inh,CAMK2B,8%
same,%Inh,CAMK2D,6%
same,%Inh,CAMK2G,10%
same,%Inh,CAMK4,15%
same,%Inh,CAMKK1,18%
same,%Inh,CAMKK2,19%
same,%Inh,CASK,0%
same,%Inh,CDC2L1,19%
same,%Inh,CDC2L2,0%
same,%Inh,CDC2L5; [1],33%
same,%Inh,CDK11,99.3%
same,%Inh,CDK2,7%
same,%Inh,CDK3,39%
same,%Inh,CDK4-cyclinD1; [1],16%
same,%Inh,CDK4-cyclinD3; [1],0%
same,%Inh,CDK4; [1],0%
same,%Inh,CDK5,10%
same,%Inh,CDK7,68%
Cn1cc(-c2cccc3c(N)c(C(N)=O)nnc23)cn1,%Inh,CAMK1,33%
same,%Inh,CAMK2A,7%
same,%Inh,CAMK2B,2%
same,%Inh,CAMK2D,15%
same,%Inh,CAMK2G,0%
same,%Inh,CAMK4,0%
same,%Inh,CAMKK1,5%
same,%Inh,CAMKK2,6%
same,%Inh,CASK,4%
same,%Inh,CDC2L1,1%
same,%Inh,CDC2L2,7%
same,%Inh,CDC2L5; [1],10%
same,%Inh,CDK11,19%
same,%Inh,CDK2,17%
same,%Inh,CDK3,30%
same,%Inh,CDK4-cyclinD1; [1],8%
same,%Inh,CDK4-cyclinD3; [1],7%
same,%Inh,CDK4; [1],0%
same,%Inh,CDK5,3%
same,%Inh,CDK7,26%
CC(C)S(=O)(=O)N1CCN(Cc2ccc3c(c2)nc(NC(=O)c2ccsc2)n3C[C@H](O)c2ccccc2)CC1 [GW635815],%Inh,CAMK1,25%
same,%Inh,CAMK2A,0%
same,%Inh,CAMK2B,0%
same,%Inh,CAMK2D,11%
same,%Inh,CAMK2G,39%
same,%Inh,CAMK4,0%
same,%Inh,CAMKK1,44%
same,%Inh,CAMKK2,61%
same,%Inh,CASK,22%
same,%Inh,CDC2L1,0%
same,%Inh,CDC2L2,4%
same,%Inh,CDC2L5; [1],0%
same,%Inh,CDK11,6%
same,%Inh,CDK2,0%
same,%Inh,CDK3,25%
same,%Inh,CDK4-cyclinD1; [1],0%
same,%Inh,CDK4-cyclinD3; [1],0%
same,%Inh,CDK4; [1],42%
same,%Inh,CDK5,0%
same,%Inh,CDK7,8%
Cc1ccc(CC(=O)N2CCc3cc(-c4cn(C)c5ncnc(N)c45)ccc32)cc1 [GSK2634758],%Inh,CAMK1,7%
same,%Inh,CAMK2A,0%
same,%Inh,CAMK2B,0%
same,%Inh,CAMK2D,16%
same,%Inh,CAMK2G,22%
same,%Inh,CAMK4,0%
same,%Inh,CAMKK1,5%
same,%Inh,CAMKK2,19%
same,%Inh,CASK,7%
same,%Inh,CDC2L1,0%
same,%Inh,CDC2L2,21%
same,%Inh,CDC2L5; [1],0%
same,%Inh,CDK11,72%
same,%Inh,CDK2,5%
same,%Inh,CDK3,0%
same,%Inh,CDK4-cyclinD1; [1],0%
same,%Inh,CDK4-cyclinD3; [1],0%
same,%Inh,CDK4; [1],26%
same,%Inh,CDK5,10%
same,%Inh,CDK7,1%
O=C(NOCC1CC1)c1cc(Br)c(F)c(F)c1Nc1ccc(I)cc1Cl,%Inh,CAMK1,0%
same,%Inh,CAMK2A,0%
same,%Inh,CAMK2B,0%
same,%Inh,CAMK2D,0%
same,%Inh,CAMK2G,0%
same,%Inh,CAMK4,0%
same,%Inh,CAMKK1,0%
same,%Inh,CAMKK2,0%
same,%Inh,CASK,0%
same,%Inh,CDC2L1,0%
same,%Inh,CDC2L2,0%
same,%Inh,CDC2L5; [1],0%
same,%Inh,CDK11,0%
same,%Inh,CDK2,0%
same,%Inh,CDK3,14%
same,%Inh,CDK4-cyclinD1; [1],0%
same,%Inh,CDK4-cyclinD3; [1],17%
same,%Inh,CDK4; [1],14%
same,%Inh,CDK5,0%
same,%Inh,CDK7,0%
COc1cccc(OC)c1C(=O)Nc1cccc(-c2nn3ccccc3c2-c2ccnc(Nc3cccc(F)c3)n2)c1 [GSK361065],%Inh,CAMK1,19%
same,%Inh,CAMK2A,27%
same,%Inh,CAMK2B,6%
same,%Inh,CAMK2D,0%
same,%Inh,CAMK2G,0%
same,%Inh,CAMK4,0%
same,%Inh,CAMKK1,4%
same,%Inh,CAMKK2,0%
same,%Inh,CASK,15%
same,%Inh,CDC2L1,0%
same,%Inh,CDC2L2,0%
same,%Inh,CDC2L5; 1 µM,1%
same,%Inh,CDK11,0%
same,%Inh,CDK2,0%
same,%Inh,CDK3,0%
same,%Inh,CDK4-cyclinD1; 1 µM,0%
same,%Inh,CDK4-cyclinD3; 1 µM,7%
same,%Inh,CDK4; 1 µM,0%
same,%Inh,CDK5,21%
same,%Inh,CDK7,22%
C[C@@H](Oc1cc(-n2cnc3ccc(-c4ccncc4)cc32)sc1C(N)=O)c1ccccc1Cl [GSK483724],%Inh,CAMK1,40%
same,%Inh,CAMK2A,15%
same,%Inh,CAMK2B,0%
same,%Inh,CAMK2D,31%
same,%Inh,CAMK2G,37%
same,%Inh,CAMK4,0%
same,%Inh,CAMKK1,34%
same,%Inh,CAMKK2,59%
same,%Inh,CASK,14%
same,%Inh,CDC2L1,0%
same,%Inh,CDC2L2,7%
same,%Inh,CDC2L5; [1],0%
same,%Inh,CDK11,73%
same,%Inh,CDK2,30%
same,%Inh,CDK3,36%
same,%Inh,CDK4-cyclinD1; [1],0%
same,%Inh,CDK4-cyclinD3; [1],0%
same,%Inh,CDK4; [1],27%
same,%Inh,CDK5,1%
same,%Inh,CDK7,0%
COc1cc(Nc2nccc(N3CCC(NC(=O)c4cccc(C#N)c4)C3)n2)cc(OC)c1OC (centres unmarked) [GSK1379751],%Inh,CAMK1,3%
same,%Inh,CAMK2A,0%
same,%Inh,CAMK2B,0%
same,%Inh,CAMK2D,0%
same,%Inh,CAMK2G,17%
same,%Inh,CAMK4,0%
same,%Inh,CAMKK1,0%
same,%Inh,CAMKK2,3%
same,%Inh,CASK,3%
same,%Inh,CDC2L1,0%
same,%Inh,CDC2L2,36%
same,%Inh,CDC2L5; [1],0%
same,%Inh,CDK11,12%
same,%Inh,CDK2,0%
same,%Inh,CDK3,0%
same,%Inh,CDK4-cyclinD1; [1],5%
same,%Inh,CDK4-cyclinD3; [1],0%
same,%Inh,CDK4; [1],27%
same,%Inh,CDK5,0%
same,%Inh,CDK7,0%
COc1cccc(CNC(=O)NC2CCN(c3ccnc(Nc4cc(OC)c(OC)c(OC)c4)n3)C2)c1 (centres unmarked) [GSK1379765],%Inh,CAMK1,35%
same,%Inh,CAMK2A,0%
same,%Inh,CAMK2B,0%
same,%Inh,CAMK2D,0%
same,%Inh,CAMK2G,19%
same,%Inh,CAMK4,0%
same,%Inh,CAMKK1,16%
same,%Inh,CAMKK2,14%
same,%Inh,CASK,0%
same,%Inh,CDC2L1,0%
same,%Inh,CDC2L2,25%
same,%Inh,CDC2L5; [1],0%
same,%Inh,CDK11,22%
same,%Inh,CDK2,0%
same,%Inh,CDK3,8%
same,%Inh,CDK4-cyclinD1; [1],4%
same,%Inh,CDK4-cyclinD3; [1],0%
same,%Inh,CDK4; [1],14%
same,%Inh,CDK5,0%
same,%Inh,CDK7,0%
NC(=O)c1ccc(-c2cc3ncnc(SCC(=O)O)c3s2)cc1,%Inh,CAMK1,0%
same,%Inh,CAMK2A,0%
same,%Inh,CAMK2B,0%
same,%Inh,CAMK2D,0%
same,%Inh,CAMK2G,0%
same,%Inh,CAMK4,0%
same,%Inh,CAMKK1,75%
same,%Inh,CAMKK2,81%
same,%Inh,CASK,0%
same,%Inh,CDC2L1,0%
same,%Inh,CDC2L2,0%
same,%Inh,CDC2L5; [1],0%
same,%Inh,CDK11,0%
same,%Inh,CDK2,0%
same,%Inh,CDK3,0%
same,%Inh,CDK4-cyclinD1; [1],1%
same,%Inh,CDK4-cyclinD3; [1],0%
same,%Inh,CDK4; [1],0%
same,%Inh,CDK5,18%
same,%Inh,CDK7,58%
CNC(=O)c1ccccc1Nc1nc(Nc2cccc(CS(C)(=O)=O)c2)ncc1C.O=CO [GSK1520489],%Inh,CAMK1,76%
same,%Inh,CAMK2A,1%
same,%Inh,CAMK2B,0%
same,%Inh,CAMK2D,16%
same,%Inh,CAMK2G,34%
same,%Inh,CAMK4,0%
same,%Inh,CAMKK1,88%
same,%Inh,CAMKK2,91.2%
same,%Inh,CASK,59%
same,%Inh,CDC2L1,0%
same,%Inh,CDC2L2,0%
same,%Inh,CDC2L5; [1],0%
same,%Inh,CDK11,0%
same,%Inh,CDK2,16%
same,%Inh,CDK3,36%
same,%Inh,CDK4-cyclinD1; [1],0%
same,%Inh,CDK4-cyclinD3; [1],19%
same,%Inh,CDK4; [1],30%
same,%Inh,CDK5,0%
same,%Inh,CDK7,89%
